KKLEB cytotox: CF airway cell cytotoxicity counter-screen. KKLEB CF airway cells viability, ATPlite luminescence, overnight; hits give low values; cells stimulated with P. aeruginosa culture filtrate. activity change (cytotoxicity), % at 5 µM. 360,000 tested, 0.36% active. AID 602141;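 active = corrected activity change at or below -50% at 5 µM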
MITF TRPM1 inh: MITF TRPM1 promoter inhibition in SK-MEL-5 cells | 330,000 tested, 0.83% active | AID 488899 | SK-MEL-5 TRPM1 promoter luciferase, 24 h | inhibition, % at 12.5 µM;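 active = mean inhibition across replicates of 60% or more, whatever share of single replicates reaches that level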
CF NFkB inh: blocks PAF-induced NF-kB reporter in cystic fibrosis cells; inhibition, % at 5 µM; 360,000 tested, 0.86% active; AID 588850; KKLEB NF-kB-GFP reporter, GFP fluorescence overnight;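 active = at least 50% inhibition at 5 µM, scaled per plate between neutral and stimulator controls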;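 note: PAF is a Pseudomonas aeruginosa culture filtrate used as stimulus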
HIF-2a block: HIF-2a inhibition; 786-0 RCC cells HIF-2a reporter, luciferase luminescence, overnight; inhibition, % at 18.8 µM; 360,000 tested, 0.72% active;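 active = inhibition of the luminescence signal of 40% or more relative to plate controls, in a single-dose primary screen at 18.75 µM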
Peg3 prom inh: reduces Peg3 promoter-driven luciferase expression in HeLa; HeLa PEG-Prom luciferase reporter, luminescence, overnight; inhibition, % at 20 µM; 360,000 tested, 1.7% active;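 active = inhibition of at least 50% at 20 µM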
Beta2AR agonist: human beta-2 adrenergic receptor agonism by FAP; AID 504454; Am2.2-beta2AR cells, FAP receptor internalization, flow cytometry; response, % (concentration not given with the values); P07550; 340,000 tested, 0.43% active;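 active = response above a set limit, near 3 SD of response in nonfluorescent compounds, cut at about 42% in these data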
Target sequence (P07550 whole entry, looked up): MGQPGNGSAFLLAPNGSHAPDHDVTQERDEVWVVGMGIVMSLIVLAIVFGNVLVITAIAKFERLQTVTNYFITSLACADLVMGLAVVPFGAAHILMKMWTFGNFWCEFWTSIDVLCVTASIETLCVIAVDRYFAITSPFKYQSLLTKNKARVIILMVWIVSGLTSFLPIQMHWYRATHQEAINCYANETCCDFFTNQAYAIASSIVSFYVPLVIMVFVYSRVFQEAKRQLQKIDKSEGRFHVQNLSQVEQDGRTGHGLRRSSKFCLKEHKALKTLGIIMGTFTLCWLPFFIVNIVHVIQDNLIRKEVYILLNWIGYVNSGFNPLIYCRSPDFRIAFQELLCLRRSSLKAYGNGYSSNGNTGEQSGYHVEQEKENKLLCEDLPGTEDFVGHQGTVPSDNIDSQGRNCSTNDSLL
Mdm2 MdmX conf: Mdm2/MdmX (human) interaction inhibition, confirmed. shares compounds with HIF-2a block. SaOS-2 split-luciferase Mdm2/MdmX complementation, luminescence. inhibition, % at 8 µM. 740 tested, 99% active;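 active = mean inhibition of the luminescence signal across two replicates at or above 26 percent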
HIF-2a inh conf: confirmation of HIF-2a inhibitors | shares compounds with HIF-2a block | 786-0 RCC cells, HIF-2a luciferase reporter luminescence, overnight | inhibition, % at 18.8 µM | 1,800 tested, 56% active | AID 651580;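 active = mean inhibition across four replicates of at least 40 percent at the single tested concentration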
HIF-1a cs: HIF-1a inhibition counter-screen for HIF-2a hits | inhibition, % at 18.8 µM | shares compounds with HIF-2a block | MiaPaCa-2 HIF-1a luciferase reporter, desferoxamine, overnight | 1,800 tested, 72% active | AID 651589;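 active = mean inhibition of the reporter signal across four replicates at the single tested dose of 50% or more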
Large screens that a line does not name were inactive (follow-up assays come after a bar, where shown). Sampled rows, rich in hits. Any-hit rate of the full collection: about 2.8%.

CCn1c2ccccc2c2cc(NC(=O)CSc3nnc(-c4ccc(OC)cc4)n3N)ccc21	HIF-2a block 40.9 | HIF-2a inh conf inactive | HIF-1a cs inactive
Cc1cc(NC(=O)c2ccc([N+](=O)[O-])o2)ccc1NC(=O)c1ccco1	MITF TRPM1 inh 77, CF NFkB inh 73, HIF-2a block 47, Peg3 prom inh 100 | HIF-2a inh conf inactive | HIF-1a cs 96
Cc1ccc(Cl)cc1NS(=O)(=O)c1ccccc1	none
CCCS(=O)(=O)NC(=O)C1(C)CCN(C(=O)c2cc(OC)c(OC)c(OC)c2)C1 (stereo not drawn)	none (no result: MITF TRPM1 inh, Beta2AR agonist)
CC(CCc1ccc(O)cc1)NC(c1ccccc1)c1ccc(Cl)cc1 (stereo not drawn)	none
O=C1/C(=C\c2ccccc2)SC(=S)N1CCC(=O)N1CCCCC1CCO (stereo not drawn)	none
CCCn1c(Nc2nc3ccccc3n2C)nc2ccccc21	HIF-2a block 91, Peg3 prom inh 90 | Mdm2 MdmX conf 103 | HIF-2a inh conf 58 | HIF-1a cs 105
CC(C)CC1C(=O)N(Cc2cn(CC3CCCCC3)nn2)CCS(=O)(=O)N1Cc1ccc(-c2ccncc2)cc1 (stereo not drawn)	none (no result: MITF TRPM1 inh, Beta2AR agonist)
COc1ccc(N=C2S/C(=C\c3ccc(Cl)c([N+](=O)[O-])c3)C(=O)N2CCN(C)C)cc1	HIF-2a block 79, Peg3 prom inh 105 | HIF-2a inh conf inactive | HIF-1a cs 101
COc1ccc(-c2ccc(CN3C(C(C)C)C(=O)N(Cc4cn(CCC5OCCO5)nn4)CCS3(=O)=O)cc2)cc1OC (stereo not drawn)	none (no result: MITF TRPM1 inh, Beta2AR agonist)
Cc1ccc(-n2c(C)c([N+](=O)[O-])c3ccc(O)c(CN(C)C)c32)cc1	CF NFkB inh 82.3 | Mdm2 MdmX conf 92.2
O=C(O)/C=C/C(=O)c1ccc2c(c1)CCc1ccccc1-2	CF NFkB inh 64.1, HIF-2a block 49.6, Peg3 prom inh 99.7, Beta2AR agonist 95.8 (no result: MITF TRPM1 inh) | HIF-2a inh conf 57.1 | HIF-1a cs 102.7
CN1CCN(c2ccc(NC(=O)c3ccc([N+](=O)[O-])o3)cc2Cl)CC1	MITF TRPM1 inh 79, CF NFkB inh 80, HIF-2a block 57, Peg3 prom inh 100 | HIF-2a inh conf 56 | HIF-1a cs 59
NS(=O)(=O)c1ccc(N/N=C2/CCCCC2C2CCCCC2)c([N+](=O)[O-])c1 (stereo not drawn)	HIF-2a block 54.9 | HIF-2a inh conf inactive | HIF-1a cs 103.8
Cc1ccc(N(CCC#N)C(=O)CCl)cc1C	none | Mdm2 MdmX conf 102.7
CC1=NN(C(N)=S)C(=O)C1N=Nc1ccccc1O (stereo not drawn)	none
O=C1C=CC(=O)N1c1ccccc1N1C(=O)C=CC1=O	MITF TRPM1 inh 94.4, CF NFkB inh 60.8, HIF-2a block 76.6, Peg3 prom inh 96.8 | HIF-2a inh conf 55.5 | HIF-1a cs inactive
O=C(CSc1nnc(-c2ccccc2)o1)Nc1ccccc1F	HIF-2a block 49.0 (no result: MITF TRPM1 inh) | HIF-2a inh conf 66.4 | HIF-1a cs 60.8
O=C(CN1C(=O)c2ccccc2C1=O)c1ccccc1	none
CCCNC(=O)C1(C)CCCN(Cc2ccccc2-c2ccccc2)C1 (stereo not drawn)	none (no result: MITF TRPM1 inh, Beta2AR agonist)
Cc1ccccc1-c1cc2c(c3c1ccn3C)C1CCC2C1 (stereo not drawn)	none (no result: MITF TRPM1 inh, Beta2AR agonist)
O=C(NCC1CCCCC1)c1[nH]c(C(F)(F)F)nc1-c1ccccc1	none (no result: MITF TRPM1 inh, Beta2AR agonist)
Cc1nc2cc(NC(=O)c3ccc([N+](=O)[O-])s3)ccc2s1	MITF TRPM1 inh 103.8, HIF-2a block 67.2 | HIF-2a inh conf 74.5 | HIF-1a cs 93.2
O=C(N/N=C/c1c(O)ccc2ccccc12)c1ccc(Br)o1	none | Mdm2 MdmX conf 90.2
N#CC(C#N)=C1C=CC=CN1/C(=C\c1ccccc1Cl)C(=O)c1ccccc1	KKLEB cytotox -58.1, MITF TRPM1 inh 76.8, CF NFkB inh 80.8, HIF-2a block 96.6, Peg3 prom inh 107.8, Beta2AR agonist 105.3 | HIF-2a inh conf 87.8 | HIF-1a cs 93.5
C[C@]12C=CC(=O)C=C1CC[C@@H]1[C@@H]2C(=O)C[C@@]2(C)[C@H]1CC[C@]2(O)C(=O)COC(=O)CCC(=O)O	none
COc1cccc(-c2ccc(SCC(=O)N3CCOCC3)nn2)c1	none
CC(=O)N(c1ccccc1)C1CCCC1	none
NC(=O)c1ccc(NC(=O)C#Cc2ccccc2)cc1	Peg3 prom inh 58 | Mdm2 MdmX conf 101
CCCc1ccc(OCc2ccc(C(=O)N3CCN(c4ccccn4)CC3)o2)c(OC)c1	none
Cc1nc2nc(C)n(CCN3CCOCC3)c(=O)c2c(-c2cccc([N+](=O)[O-])c2)c1C(=O)CCCCCCCCCCN1CCC(c2ccccc2)(c2ccccc2)CC1	MITF TRPM1 inh 99, HIF-2a block 84, Peg3 prom inh 95 | HIF-2a inh conf inactive | HIF-1a cs 107
COc1ccc(C[C@H](N)C(=O)N[C@H]2[C@@H](O)[C@H](n3cnc4c(N(C)C)ncnc43)O[C@@H]2CO)cc1	MITF TRPM1 inh 108.6, HIF-2a block 94.9, Peg3 prom inh 102.3 | Mdm2 MdmX conf 103.0 | HIF-2a inh conf 94.9 | HIF-1a cs 105.1
CC1(C)OC(=O)C2=C(C[C@@H](C3CCCC3)O[C@H]2c2ccc(Cl)cc2)O1	none (no result: KKLEB cytotox, MITF TRPM1 inh, CF NFkB inh, Peg3 prom inh, Beta2AR agonist)
COc1ccc(/C=N/Nc2cc(C)nc3ccc(OC)cc23)c(OC)c1	MITF TRPM1 inh 85, HIF-2a block 92, Peg3 prom inh 107 | Mdm2 MdmX conf 103
Cc1cc(C(=O)Nc2ccc(CC(=O)O)cc2)c(C)o1	HIF-2a block 49 | HIF-2a inh conf 60 | HIF-1a cs inactive
Cc1c(CCC(=O)NCCCn2ccnc2)c(=O)oc2c(C)c3oc4c(c3cc12)CCCC4	HIF-2a block 47.3 | HIF-2a inh conf 63.2 | HIF-1a cs 58.8
Cc1ccc(F)cc1C(=O)N1CCCCC1c1cc(C(=O)NCc2ccccc2)no1 (stereo not drawn)	none (no result: MITF TRPM1 inh, Beta2AR agonist)
O=C1Nc2cccnc2N(C(=O)CCl)c2ccccc21	HIF-2a block 41.9, Peg3 prom inh 63.1 | HIF-2a inh conf inactive | HIF-1a cs inactive
NS(=O)(=O)c1ccc(CCN2C(=O)/C(=C\c3ccc(Cl)cc3)SC2=S)cc1	HIF-2a block 41.7, Peg3 prom inh 82.9 | Mdm2 MdmX conf 103.0
COc1cc(/C=C2/SC(=S)N(Cc3ccccc3)C2=O)ccc1OCC(=O)O	none

Screening data deposited in PubChem by several laboratories.
